Only a selection was taken, and hits are over-represented in it overall.
TbPYK inhibitor: inhibitors of Trypanosoma brucei pyruvate kinase; Q57TT1; TbPYK enzyme, Kinase-Glo Plus ATP luminescence, 45 min; Potency, µM (top dose mostly 76.8 µM), hits mostly inhibitors; 410,000 compounds, 0.12% hits; AID 624173; note: nearly all actives have a fitted effect of over 50% in size
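Screened from lowest to highest concentration, compounds were pinned into TbPYK/substrate mixtures, and ADP (130 uM final) was added. Plates sat at room temperature for 45 min prior to Kinase-Glo Plus detection by luminescence.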
LmPK inhibitor: blocks Leishmania mexicana pyruvate kinase activity; Q27686; purified LmPK, Kinase-Glo ATP luminescence, 1 h; Potency, µM (top dose mostly 57.5 µM), most hits filed as inhibitors; 290,000 compounds, 0.37% hits
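In 50 mM imidazole pH 7.2 with 7 mM MgCl2, LmPK (0.1 nM) turned over PEP (0.5 mM) and ADP (0.1 mM) for 1 h at room temperature. Luciferase read-out of ATP.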
Shiga inhibitor: inhibitors of Shiga toxin in Vero cells; Vero cells, Shiga toxin protein synthesis inhibition reporter; inhibition, % at 38.7 µM; 290,000 compounds, 9.2% hits; in the data active = inhibition mostly above about 28%, no sharp cut-off; inactive = mostly below about 43%
Cycloheximide cs: affects cycloheximide protein synthesis inhibition readout, counter-screen | max response, % | AID 2314 | cell reporter, cycloheximide protein synthesis inhibition counterscreen | 300,000 compounds, 12% hits; in the data active = max response mostly above about 13%, no sharp cut-off; inactive = mostly below about 14%; note: read at 38.3 µM for the half of the compounds with a filed dose
RE007 growth inh: less growth of the S. pombe RE007 Vpr strain; S. pombe RE007 Vpr strain, BacTiter-Glo ATP luminescence, 24 h; Potency, µM (doses to about 92.2 µM), hits mostly inhibitors; 360,000 compounds, 0.21% hits; active = well fitted falling curve with a large enough effect; inconclusive = small, poorly fitted or top-dose-only effect; inactive = no such curve, though single readings can be large or run the other way; note: nearly all actives have a fitted effect of over 50% in size
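Fission yeast RE007 carrying one integrated HIV-1 vpr copy, seeded at OD 0.01 in PMG+AL medium with 23 nL pinned compound. Grown 24 h at 30 degrees; viability read by BacTiter-Glo luminescence after 5 min.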
Giardia FBPA inh: Giardia lamblia aldolase inhibition; AID 2451; 290,000 compounds, 0.71% hits; Potency, µM (top dose mostly 59.6 µM), most hits filed as inhibitors; A8B2U2; purified Giardia FBPA; note: nearly all actives have a fitted effect of over 55% in size
Target sequence (A8B2U2 whole entry, looked up): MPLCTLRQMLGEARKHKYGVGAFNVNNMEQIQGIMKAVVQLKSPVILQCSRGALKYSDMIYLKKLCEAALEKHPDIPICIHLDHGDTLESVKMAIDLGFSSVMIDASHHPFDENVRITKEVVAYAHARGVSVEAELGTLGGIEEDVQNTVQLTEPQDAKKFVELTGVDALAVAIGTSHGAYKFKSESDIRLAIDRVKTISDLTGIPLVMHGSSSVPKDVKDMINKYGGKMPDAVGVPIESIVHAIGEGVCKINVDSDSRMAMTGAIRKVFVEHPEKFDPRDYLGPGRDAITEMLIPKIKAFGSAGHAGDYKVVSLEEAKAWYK
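Giardia FBPA (40 nM reagent) was preincubated 10 min at RT with compound (up to 57.5 uM final), then substrate plus GAPDH/TPI/NAD/arsenate coupling system with diaphorase/resazurin was added; resorufin fluorescence (525/598 nm) was read after 20 min.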
A number is an active result; [ ] = remark or other dose. Unless noted, calls come from the whole dose curve; as a rule, active = well fitted curve in the direction sought with a large enough effect; inconclusive = small, poorly fitted or top-dose-only effect, or another doubt; inactive = no such curve, though single readings can be large; an effect the other way counts as inactive or inconclusive.

How did O=C(Nc1ccc2c(c1)OCO2)c1ccc(COc2ccc3c(c2)CCC3)o1 do in these assays?
TbPYK inhibitor: inactive; LmPK inhibitor: inactive; Shiga inhibitor: 45; Cycloheximide cs: 43; RE007 growth inh: inactive; Giardia FBPA inh: inactive

Results for O=C(Nc1ccc(Br)cc1)N1CCCCC1 ?
TbPYK inhibitor: inactive; LmPK inhibitor: inactive; Shiga inhibitor: 140; Cycloheximide cs: 42; RE007 growth inh: inactive; Giardia FBPA inh: inactive

Results for Cc1cc(-c2csc(NC(=O)c3cccc(S(=O)(=O)N(C)C)c3)n2)c(C)n1-c1ccccc1 ?
TbPYK inhibitor: inactive; LmPK inhibitor: inactive; Shiga inhibitor: 39; Cycloheximide cs: inactive; RE007 growth inh: inactive; Giardia FBPA inh: inactive

What do the screens show for `O=C(Nc1nc2nccc(-c3ccccc3)n2n1)c1ccc(F)cc1`?
TbPYK inhibitor: inactive; LmPK inhibitor: inactive; Shiga inhibitor: inactive; Cycloheximide cs: inactive; RE007 growth inh: inactive; Giardia FBPA inh: inactive

What do the screens show for `Cc1nn(C)c(C(=O)N/N=C/c2ccc(-c3ccccc3)cc2)c1Cl`?
TbPYK inhibitor: inactive; LmPK inhibitor: inactive; Shiga inhibitor: inactive; Cycloheximide cs: inactive; RE007 growth inh: inactive

How did CCOC(=O)Nc1ccc(C(=O)Oc2ccccc2)c(O)c1 do in these assays?
TbPYK inhibitor: inactive; LmPK inhibitor: inactive; Shiga inhibitor: 104; Cycloheximide cs: 37; RE007 growth inh: inactive; Giardia FBPA inh: inactive

What do the screens show for `CC(C)(O)c1[nH]c2cc(C(F)(F)F)ccc2c1C(C)(C)O`?
TbPYK inhibitor: inactive; LmPK inhibitor: inactive; Shiga inhibitor: 37.1; Cycloheximide cs: inactive; RE007 growth inh: inactive; Giardia FBPA inh: inactive

How did O=C(CN1C(=O)NC2(CCc3ccccc32)C1=O)Nc1ccc(Br)cc1F (centres undefined) do in these assays?
TbPYK inhibitor: inactive; RE007 growth inh: inactive

How did Cc1[nH]n(-c2ccccc2)c(=O)c1N=Nc1ccc(C#N)cc1 do in these assays?
TbPYK inhibitor: inactive; LmPK inhibitor: inactive; Shiga inhibitor: inactive; Cycloheximide cs: inactive; RE007 growth inh: inactive; Giardia FBPA inh: inactive

Results for CN1CCN(c2nc3c(S(=O)(=O)c4ccccc4)nnn3c3ccsc23)CC1 ?
TbPYK inhibitor: inactive

Results for Cn1c(O)c(N=NC(=O)c2ccccc2O)c2ccccc21 ?
TbPYK inhibitor: inconclusive; LmPK inhibitor: inactive; Shiga inhibitor: 62; Cycloheximide cs: 37; RE007 growth inh: inactive; Giardia FBPA inh: inactive

Results for O=C(NCc1c(O)ccc2ccccc12)c1ccccc1 ?
TbPYK inhibitor: inactive; LmPK inhibitor: inactive; Shiga inhibitor: inactive; Cycloheximide cs: inactive; RE007 growth inh: inactive; Giardia FBPA inh: inactive

What do the screens show for `[O-][n+]1c(/C=C/c2ccccc2)ccc2ccccc21`?
TbPYK inhibitor: inactive; LmPK inhibitor: inconclusive; Shiga inhibitor: 31; Cycloheximide cs: 29; RE007 growth inh: inactive; Giardia FBPA inh: inactive

Results for CCCCOc1cccc(C(=O)Nc2cc(NC(=O)c3ccco3)ccc2OC)c1 ?
TbPYK inhibitor: inactive

What do the screens show for `Cc1c(C(=O)N2CCC[C@H]2CO)oc2c(F)cccc12`?
TbPYK inhibitor: inactive; LmPK inhibitor: inactive; Shiga inhibitor: 36; Cycloheximide cs: 24; RE007 growth inh: inactive; Giardia FBPA inh: inactive

What do the screens show for `Cc1ccc(NC(=O)Cn2nnc3ccccc32)cc1`?
TbPYK inhibitor: inactive; LmPK inhibitor: inactive; Shiga inhibitor: 67.7; Cycloheximide cs: 36.6; RE007 growth inh: inactive; Giardia FBPA inh: inactive

How did Cc1ccc(C(=O)c2oc3ccccc3c2NC(=O)Cc2coc3cc(C)ccc23)cc1 do in these assays?
TbPYK inhibitor: inactive

How did O=[N+]([O-])c1cc([N+](=O)[O-])c2nonc2c1Nc1ccccc1O do in these assays?
TbPYK inhibitor: inactive; LmPK inhibitor: inactive; Shiga inhibitor: 73; Cycloheximide cs: 16; RE007 growth inh: inactive; Giardia FBPA inh: inactive

How did CC(=O)Nc1ccc(S(=O)(=O)Nc2cccc(-c3ccc(N4CCC(C)CC4)nn3)c2)cc1 do in these assays?
TbPYK inhibitor: inactive

What do the screens show for `CCOC(=O)N1CCC(NC(=O)c2cc(COc3c(C)cccc3C)on2)CC1`?
TbPYK inhibitor: inactive; LmPK inhibitor: inactive; Shiga inhibitor: inactive; Cycloheximide cs: 14; RE007 growth inh: inactive

What do the screens show for `COc1ccc(-n2c(=O)c3ccccc3n(Cc3ccc(F)cc3Cl)c2=O)cc1OC`?
TbPYK inhibitor: inactive

What do the screens show for `CCN(CC(=O)Nc1ccccc1C(F)(F)F)C(=O)c1oc2ccc(OC)cc2c1C`?
TbPYK inhibitor: inactive; RE007 growth inh: inactive

Results for COc1ccc(OC)c(S(=O)(=O)N2CCCc3ccccc32)c1 ?
TbPYK inhibitor: inactive; LmPK inhibitor: inactive; Shiga inhibitor: inactive; Cycloheximide cs: inactive; RE007 growth inh: inactive; Giardia FBPA inh: inactive

Results for C=CCNC(=O)c1ccc(OC2CCN(S(=O)(=O)N(C)C)CC2)cc1 ?
TbPYK inhibitor: inactive; LmPK inhibitor: inactive; Shiga inhibitor: 95.4; Cycloheximide cs: 50.5; RE007 growth inh: inactive; Giardia FBPA inh: inactive

Results for CC(CNC(=O)Cc1ccc(NC(=O)N2CCSc3ncccc32)cc1)c1ccccc1 (centres undefined) ?
TbPYK inhibitor: inactive[15.4 µM]

What do the screens show for `COc1ccc(-c2ccc3c(c2)O/C(=C\c2ccsc2)C3=O)cn1`?
TbPYK inhibitor: inactive; RE007 growth inh: inactive

How did Cc1ccc(N=c2c([N+](=O)[O-])nn(-c3ccc4c(c3)OCCO4)n2O)cc1F do in these assays?
TbPYK inhibitor: inactive; LmPK inhibitor: inactive; Shiga inhibitor: 141; Cycloheximide cs: 33; RE007 growth inh: inactive; Giardia FBPA inh: inactive

What do the screens show for `CSCCNC(=O)c1ccc(C(C)(C)C)cc1`?
TbPYK inhibitor: inactive; LmPK inhibitor: inactive; Shiga inhibitor: 92; Cycloheximide cs: 28; RE007 growth inh: inconclusive; Giardia FBPA inh: inactive

What do the screens show for `CN(C(=O)c1cc(-n2cnnc2)ccc1Cl)c1ccccc1`?
TbPYK inhibitor: inactive; LmPK inhibitor: inactive; Shiga inhibitor: 43; Cycloheximide cs: 17; RE007 growth inh: inactive; Giardia FBPA inh: inactive

What do the screens show for `COC(=O)N/N=C/c1cc(N=Nc2ccccc2Cl)ccc1O`?
TbPYK inhibitor: inactive; LmPK inhibitor: inactive; Shiga inhibitor: inactive; Cycloheximide cs: inactive; RE007 growth inh: inactive; Giardia FBPA inh: inactive

Results for COc1ccc2sc(N(Cc3cccnc3)C(=O)C3COc4ccccc4O3)nc2c1 (centres undefined) ?
TbPYK inhibitor: inactive[15.4 µM]

What do the screens show for `CCn1ccnc1CNC(=O)c1ccc2oc(C(C)C)nc2c1`?
TbPYK inhibitor: inactive; LmPK inhibitor: inactive; Shiga inhibitor: inactive; Cycloheximide cs: inactive; RE007 growth inh: inactive
